PREPL inh: inhibitors of human prolyl oligopeptidase-like enzyme PREPL; Q4J6C6; recombinant PREPL, fluorescence polarization activity-based probe; inhibition, % at 5.96 µM; actives 0.68% (n = 320,000); in the data active means inhibition above about 43%;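 further: 0% = enzyme with DMSO and 100% = wells lacking enzyme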
MEKK2mut PB1 HTS: signal of MEK5 binding to mutant human MEKK2 PB1 domain; bead flow cytometry, Alexa488-MEK5 binding to MEKK2 mutant; AID 1530; percent response, % at 10 µM; actives 0.35% (n = 290,000); in the data active means percent response above about 24%, passing the limit was not always enough
UBC13 inh: inhibitors of human UBC13 polyubiquitin chain formation. P61088. TR-FRET. AID 485273. actives 0.47% (n = 330,000). inhibition, % at 20 µM; in the data active means inhibition above about 45%, passing the limit was not always enough
Target sequence (P61088 whole entry, looked up): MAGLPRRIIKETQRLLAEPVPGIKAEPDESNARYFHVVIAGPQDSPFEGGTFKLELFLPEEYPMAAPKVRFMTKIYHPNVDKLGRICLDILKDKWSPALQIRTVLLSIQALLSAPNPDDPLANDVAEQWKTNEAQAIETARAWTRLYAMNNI
MEKK3 PB1 HTS: modulators (inhibitors or enhancers) of MEK5 binding to human MEKK3 PB1 domain | Q99759 | bead-based flow cytometry, Alexa488-MEK5 binding to MEKK3; actives lie on both sides; 0 = blocked by unlabeled MEK5, 100 = vehicle | binding response (% of control), % at 10 µM | actives 1.4% (n = 290,000) | AID 1529;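 active means binding response more than 3 SD above or below the average of its plate-row segment, actives on both sides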;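 further: Alexa488 bead fluorescence after subtracting the streptavidin-only scavenger bead signal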
ATG4B inh: inhibitors of human ATG4B cysteine protease. ATG4B cleavage of LC3-PLA2, NBD-HPC fluorescence, 1 h. inhibition, % at 8.33 µM. Q9Y4P1. AID 504462. actives 0.51% (n = 340,000); in the data active means inhibition above about 40%
MEKK2wt PB1 HTS: raises or lowers MEK5 binding to wildtype human MEKK2 PB1 domain. Q9Y2U5. bead flow cytometry, Alexa488-MEK5 binding to MEKK2 WT; actives lie on both sides. binding response (% of control), % at 10 µM. actives 1.1% (n = 290,000); in the data active means binding response below about 67% or above about 130%
MEKK2wt confirm: raises or lowers MEK5 binding to wildtype human MEKK2, retest; shares compounds with MEKK3 PB1 HTS; bead flow cytometry, Alexa488-MEK5 binding to MEKK2 WT; actives lie on both sides; binding response (% of control), % at 10 µM; actives 2.4% (n = 5,900); AID 1892; in the data active means binding response below about 16% or above about 210%; inactive means in between
MEKK2mut confirm: signal of MEK5 binding to mutant human MEKK2, retest. bead flow cytometry, Alexa488-MEK5 binding to MEKK2 mutant. percent response, % at 10 µM. actives 2% (n = 5,900). shares compounds with MEKK3 PB1 HTS; in the data active means percent response mostly above about 71%, no sharp cut-off; inactive means mostly below about 38%;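 further: higher means compound restores mutant binding toward wildtype level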
MEKK3 confirm: confirmation of inhibitors of MEK5 binding to human MEKK3. shares compounds with MEKK3 PB1 HTS. bead flow cytometry, Alexa488-MEK5 binding to MEKK3; active compounds read low. binding response (% of control), % at 10 µM. actives 1.8% (n = 5,900). AID 1894;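 active means binding response below 72% of control, or above a set upper limit, though filed actives all read lower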;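 further: 100% = DMSO only wells and 0% = binding blocked by excess unlabeled MEK5; lower values mean stronger disruption of MEK5 binding to MEKK3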
The depositor's hits bear a star; [ ] = another dose, or the depositor's remark. In the library only some 3.1% were active in any assay of this set; here they are far more common.

What do the screens show for `CCOc1ccc(OCC(O)CNC2CCN(Cc3ccccc3)CC2)cc1` (stereo unspecified)?
PREPL inh: 14; MEKK2mut PB1 HTS: 23; UBC13 inh: 2; MEKK3 PB1 HTS: 105; ATG4B inh: -5; MEKK2wt PB1 HTS: 128

How did COc1ccc(OC2OC3COC(C)(C)OC3C(O)C2NC(C)=O)cc1 (stereo unspecified) do in these assays?
PREPL inh: -10; MEKK2mut PB1 HTS: 24*; UBC13 inh: 3; MEKK3 PB1 HTS: 115; ATG4B inh: 9; MEKK2wt PB1 HTS: 101; MEKK2wt confirm: 101; MEKK2mut confirm: -1; MEKK3 confirm: 100

What do the screens show for `CC(C)C(NS(=O)(=O)c1c(Cl)cccc1Cl)C(=O)OCC(=O)c1c[nH]c2ccccc12` (stereo unspecified)?
PREPL inh: -67; MEKK2mut PB1 HTS: 76*; UBC13 inh: 0; MEKK3 PB1 HTS: 77; ATG4B inh: -9; MEKK2wt PB1 HTS: -2.0*; MEKK2wt confirm: 105; MEKK2mut confirm: 9; MEKK3 confirm: 102

Results for CCc1cc2cc(C(=O)N3CCN(Cc4ccccc4)CC3)sc2s1 ?
PREPL inh: -1; MEKK2mut PB1 HTS: -13; UBC13 inh: 15; MEKK3 PB1 HTS: 77*[inhibitor]; ATG4B inh: -1; MEKK2wt PB1 HTS: 91; MEKK2wt confirm: 89; MEKK2mut confirm: -11; MEKK3 confirm: 85

How did Cc1occc1-c1nnc(SCC(=O)c2ccc(F)cc2)o1 do in these assays?
PREPL inh: 17; MEKK2mut PB1 HTS: -16; UBC13 inh: 2; MEKK3 PB1 HTS: 48*[inhibitor]; ATG4B inh: -2; MEKK2wt PB1 HTS: 56; MEKK2wt confirm: 103; MEKK2mut confirm: 1; MEKK3 confirm: 105

How did COc1ccc(/C(=C/c2ccc(OC(F)F)c(OC)c2)C(=O)O)cc1OC do in these assays?
PREPL inh: 14; MEKK2mut PB1 HTS: 0; UBC13 inh: -21; MEKK3 PB1 HTS: 128*; ATG4B inh: -11; MEKK2wt PB1 HTS: 105; MEKK2wt confirm: 104; MEKK2mut confirm: 2; MEKK3 confirm: 100

What do the screens show for `CC1CCCC(C)N1C(=O)COC(=O)Cc1c[nH]c2ccccc12` (stereo unspecified)?
PREPL inh: 0; UBC13 inh: -9; ATG4B inh: -2

What do the screens show for `COc1ccc2nc(-c3ccc(Cl)cc3)cc(C(=O)O)c2c1`?
PREPL inh: 12; MEKK2mut PB1 HTS: 7; UBC13 inh: 5; MEKK3 PB1 HTS: 109; ATG4B inh: -1; MEKK2wt PB1 HTS: 93

What do the screens show for `COc1ccc(OC)c(NC(=O)c2cc(-c3cc(Cl)ccc3O)n[nH]2)c1`?
PREPL inh: 9; MEKK2mut PB1 HTS: 8; UBC13 inh: -10; MEKK3 PB1 HTS: 145*; ATG4B inh: 11; MEKK2wt PB1 HTS: 130; MEKK2wt confirm: 93; MEKK2mut confirm: -3; MEKK3 confirm: 98

How did O=C(NNc1nccc(C(F)(F)F)n1)Nc1cccc(Cl)c1 do in these assays?
PREPL inh: -5; MEKK2mut PB1 HTS: 17; UBC13 inh: 6; MEKK3 PB1 HTS: 112; ATG4B inh: -1; MEKK2wt PB1 HTS: 109

Results for CNCC(O)Cn1c2c(c3ccccc31)CCCC2 (stereo unspecified) ?
PREPL inh: 9; MEKK2mut PB1 HTS: -3; UBC13 inh: 1; MEKK3 PB1 HTS: 99; ATG4B inh: -2; MEKK2wt PB1 HTS: 99

How did Cc1noc(C)c1NC(=O)Nc1ccc2c(c1)CC(=O)N([C@@H](C)CO)C[C@@H](C)[C@@H](CN(C)C(=O)Nc1cccc3ccccc13)O2 do in these assays?
PREPL inh: 36; UBC13 inh: 9; ATG4B inh: -1

What do the screens show for `CN1CCN(c2ccccc2NC(=O)c2cc3c(s2)-c2ccccc2OC3)CC1`?
PREPL inh: 33; MEKK2mut PB1 HTS: 21; UBC13 inh: 1; MEKK3 PB1 HTS: 101; ATG4B inh: -8; MEKK2wt PB1 HTS: 146*; MEKK2wt confirm: 172; MEKK2mut confirm: 37; MEKK3 confirm: 107

Bioassay records (PubChem BioAssay)
